The values that follow come from publication PMC3218832.

Some targets named below: RELARELA (p65 homodimer) (Homo sapiens, UniProt Q04206 1-307); p50p50 homodimer (Homo sapiens, UniProt P19838 7-356); RELB subunit;p50 subunit (Homo sapiens;Homo sapiens, UniProt Q01201;P19838 120-401;7-356).
Holding throughout (assay): protein binding microarray; high values mean tight binding
Common to all, as to settings: dsDNA, one strand shown

The next experiment addresses T1, p52p52 homodimer (Homo sapiens, UniProt Q00653 4-332).
T1 sequence: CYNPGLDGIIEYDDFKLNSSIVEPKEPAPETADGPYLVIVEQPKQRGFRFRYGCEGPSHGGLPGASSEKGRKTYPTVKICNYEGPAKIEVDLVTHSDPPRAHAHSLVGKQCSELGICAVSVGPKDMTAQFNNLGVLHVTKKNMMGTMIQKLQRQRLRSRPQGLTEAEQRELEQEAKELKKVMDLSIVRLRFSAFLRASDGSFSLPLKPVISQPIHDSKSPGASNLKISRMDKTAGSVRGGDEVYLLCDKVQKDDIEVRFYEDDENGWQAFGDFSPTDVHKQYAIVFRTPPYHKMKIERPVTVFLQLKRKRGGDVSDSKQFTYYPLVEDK

Experiment [1] deals with RELA (p65) subunit of heterodimer;p50 subunit (Homo sapiens;Homo sapiens, UniProt Q04206;P19838 1-307;7-356).
The target in experiment [2] is RELA (p65) subunit of heterodimer;p52 subunit (Homo sapiens;Homo sapiens, UniProt Q04206;Q00653 1-307;4-332).
A further experiment addresses T2, RELB subunit;p52 subunit (Homo sapiens;Homo sapiens, UniProt Q01201;Q00653 120-401;4-332).
T2 sequence 1: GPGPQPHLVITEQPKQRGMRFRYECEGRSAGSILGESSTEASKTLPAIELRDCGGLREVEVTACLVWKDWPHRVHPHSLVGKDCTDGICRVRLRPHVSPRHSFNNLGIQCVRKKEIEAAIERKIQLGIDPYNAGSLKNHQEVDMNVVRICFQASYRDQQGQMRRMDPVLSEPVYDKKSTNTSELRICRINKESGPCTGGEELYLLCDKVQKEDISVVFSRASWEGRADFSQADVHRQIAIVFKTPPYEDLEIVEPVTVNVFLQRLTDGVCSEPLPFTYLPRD
T2 sequence 2: T1 sequence

In experiment [3] the target is C-Rel subunit;p50 subunit (Homo sapiens;Homo sapiens, UniProt Q04864;P19838 1-285;7-356).
Experiment [4] concerns the target T3, C-Rel subunit;p52 subunit (Homo sapiens;Homo sapiens, UniProt Q04864;Q00653 1-285;4-332).
T3 sequence 1: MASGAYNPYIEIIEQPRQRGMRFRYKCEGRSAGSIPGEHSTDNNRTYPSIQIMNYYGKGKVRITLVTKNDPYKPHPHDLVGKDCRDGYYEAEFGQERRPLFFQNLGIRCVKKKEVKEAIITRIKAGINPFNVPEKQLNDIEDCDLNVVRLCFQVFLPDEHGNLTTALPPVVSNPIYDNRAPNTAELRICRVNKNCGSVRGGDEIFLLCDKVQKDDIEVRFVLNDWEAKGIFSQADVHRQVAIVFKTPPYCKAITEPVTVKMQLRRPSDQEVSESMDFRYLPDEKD
T3 sequence 2: T1 sequence

Sequence of p50p50 homodimer (P19838 7-356): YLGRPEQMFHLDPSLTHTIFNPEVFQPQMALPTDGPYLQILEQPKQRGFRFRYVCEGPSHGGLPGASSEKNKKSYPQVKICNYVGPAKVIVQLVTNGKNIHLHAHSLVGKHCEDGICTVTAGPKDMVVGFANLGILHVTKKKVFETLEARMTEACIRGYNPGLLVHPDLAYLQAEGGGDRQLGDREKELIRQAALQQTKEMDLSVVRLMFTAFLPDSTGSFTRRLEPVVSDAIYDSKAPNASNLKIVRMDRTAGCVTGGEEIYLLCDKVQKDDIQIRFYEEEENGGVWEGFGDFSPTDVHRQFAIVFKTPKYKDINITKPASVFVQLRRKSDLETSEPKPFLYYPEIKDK
Sequence of RELARELA (p65 homodimer) (Q04206 1-307): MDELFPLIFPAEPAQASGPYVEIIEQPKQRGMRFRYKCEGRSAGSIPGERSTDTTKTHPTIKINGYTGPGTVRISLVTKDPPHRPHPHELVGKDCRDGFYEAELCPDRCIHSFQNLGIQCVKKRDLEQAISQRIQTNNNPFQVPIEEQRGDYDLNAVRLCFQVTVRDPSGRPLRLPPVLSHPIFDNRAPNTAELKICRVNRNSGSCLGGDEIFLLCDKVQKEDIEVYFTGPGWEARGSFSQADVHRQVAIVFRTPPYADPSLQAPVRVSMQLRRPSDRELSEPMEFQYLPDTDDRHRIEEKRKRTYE
Sequence of RELA (p65) subunit of heterodimer;p50 subunit (Q04206 1-307, chain 1 of 2): as the sequence (Q04206 1-307) above
Sequence of RELA (p65) subunit of heterodimer;p50 subunit (P19838 7-356, chain 2 of 2): as the sequence (P19838 7-356) above

For AAAAGTCTCCC, the binding signal with RELARELA (p65 homodimer) is 0.0565 z-score; with p50p50 homodimer it was 0.0889 z-score; in the experiment with p52p52 homodimer, -0.045 z-score; in experiment [1], 0.215 z-score; in [2], 0.0155 z-score; in the experiment with RELB subunit;p50 subunit it was 0.205 z-score. Further, the binding signal with RELB subunit;p52 subunit was 0.142 z-score; in experiment [3], 0.0274 z-score; in experiment [4] it was -0.177 z-score.
Turning to GAGTGGATCCT, the binding signal was -0.466 z-score with RELARELA (p65 homodimer); -1.11 z-score with p50p50 homodimer; -0.663 z-score with p52p52 homodimer; -0.846 z-score in experiment [1]; -1 z-score in experiment [2]; -1.04 z-score in the experiment with RELB subunit;p50 subunit. Besides, the binding signal was -0.919 z-score with RELB subunit;p52 subunit, -1.49 z-score in [3] and -0.92 z-score in [4].
Turning to AAAGTTGCCCC, the binding signal was found to be 1 z-score with RELARELA (p65 homodimer); 0.606 z-score in the experiment with p50p50 homodimer; 0.147 z-score in the experiment with p52p52 homodimer; 0.949 z-score in [1]; 0.337 z-score in [2]; 0.677 z-score with RELB subunit;p50 subunit. Moreover, the binding signal stood at 0.595 z-score in the experiment with RELB subunit;p52 subunit, 1.26 z-score in experiment [3] and 0.617 z-score in experiment [4].
For the sequence CAGAATTCCCC, the binding signal with RELARELA (p65 homodimer) worked out at 3.2 z-score; in the experiment with p50p50 homodimer, 1.49 z-score; with p52p52 homodimer, 2.61 z-score; in experiment [1] it was 2.25 z-score; in experiment [2], 2.29 z-score; in the experiment with RELB subunit;p50 subunit, 2.26 z-score. In addition, the binding signal worked out at 2.21 z-score in the experiment with RELB subunit;p52 subunit, 1.73 z-score in [3] and 2.61 z-score in experiment [4].
As to AGAGGTCTCCC, the binding signal is 0.0815 z-score in the experiment with RELARELA (p65 homodimer); -0.751 z-score in the experiment with p50p50 homodimer; -0.27 z-score with p52p52 homodimer; -0.391 z-score in [1]; -0.315 z-score in experiment [2]; -0.0782 z-score with RELB subunit;p50 subunit. Besides, the binding signal with RELB subunit;p52 subunit was -0.00582 z-score; in experiment [3] it was -0.507 z-score; in experiment [4], -0.363 z-score.
Take CGATATTTCCT: the binding signal in the experiment with RELARELA (p65 homodimer) is 0.574 z-score; with p50p50 homodimer it was -0.558 z-score; in the experiment with p52p52 homodimer, -0.405 z-score; in experiment [1], -0.302 z-score; in experiment [2] it was -0.495 z-score; with RELB subunit;p50 subunit, -0.725 z-score. Moreover, the binding signal with RELB subunit;p52 subunit is -0.422 z-score; in experiment [3] it was -0.166 z-score; in [4], -0.154 z-score.
Turning to AAAATCTTCCC, the binding signal was 1.32 z-score with RELARELA (p65 homodimer); 0.807 z-score with p50p50 homodimer; 0.256 z-score in the experiment with p52p52 homodimer; 0.764 z-score in [1]; 0.419 z-score in experiment [2]; 0.54 z-score with RELB subunit;p50 subunit. The binding signal was 0.162 z-score in the experiment with RELB subunit;p52 subunit, 1.06 z-score in experiment [3] and 0.488 z-score in [4].
As for AAATTTCCCCC, the binding signal turned out to be 2.97 z-score with RELARELA (p65 homodimer); 1.66 z-score with p50p50 homodimer; 2.84 z-score in the experiment with p52p52 homodimer; 2.63 z-score in [1]; 2.41 z-score in [2]; 2.88 z-score in the experiment with RELB subunit;p50 subunit. The binding signal with RELB subunit;p52 subunit amounted to 2.69 z-score; in experiment [3], 2.02 z-score; in experiment [4], 2.57 z-score.
For the sequence CGGGGGGTCCC, the binding signal with RELARELA (p65 homodimer) turned out to be 0.448 z-score; with p50p50 homodimer, 0.975 z-score; with p52p52 homodimer, 2.05 z-score; in [1], 1.38 z-score; in [2], 1.59 z-score; with RELB subunit;p50 subunit it was 1.28 z-score. The binding signal is 1.67 z-score with RELB subunit;p52 subunit, 1.04 z-score in experiment [3] and 1.59 z-score in [4].
GAGTGCCCCCT: the binding signal was -0.00724 z-score with RELARELA (p65 homodimer); 1.11 z-score in the experiment with p50p50 homodimer; 0.614 z-score in the experiment with p52p52 homodimer; 0.954 z-score in experiment [1]; 0.871 z-score in experiment [2]; 0.913 z-score with RELB subunit;p50 subunit. Moreover, the results for the binding signal (in the experiment with RELB subunit;p52 subunit; in experiment [3]; in [4]) were 1.16 z-score, 0.836 z-score and 0.745 z-score, respectively.
Turning to AAGGTCCTCCT, the binding signal with RELARELA (p65 homodimer) was -0.719 z-score; with p50p50 homodimer it was -0.992 z-score; with p52p52 homodimer it was -0.49 z-score; in experiment [1] it was -0.86 z-score; in experiment [2] it was -0.773 z-score; with RELB subunit;p50 subunit it was -0.932 z-score. In addition, the values for the binding signal (in the experiment with RELB subunit;p52 subunit; in experiment [3]; in [4]) were -0.687 z-score, -1.16 z-score and -0.643 z-score, respectively.
On to GGAGTCGTCCT, for which the binding signal in the experiment with RELARELA (p65 homodimer) was -0.136 z-score; with p50p50 homodimer, -1.28 z-score; in the experiment with p52p52 homodimer it was -0.582 z-score; in experiment [1], -0.993 z-score; in experiment [2], -0.875 z-score; with RELB subunit;p50 subunit it was -1.03 z-score. For the same sequence, the binding signal with RELB subunit;p52 subunit was -0.714 z-score; in [3] it was -1.4 z-score; in [4] it was -0.812 z-score.
Consider AAGTTTCTCCC, for which the binding signal in the experiment with RELARELA (p65 homodimer) was 0.793 z-score; with p50p50 homodimer it was 0.601 z-score; with p52p52 homodimer it was 0.198 z-score; in experiment [1] it was 0.383 z-score; in experiment [2], 0.17 z-score; with RELB subunit;p50 subunit, 0.576 z-score. Moreover, the results for the binding signal (with RELB subunit;p52 subunit; in experiment [3]; in [4]) were 0.357 z-score, 0.423 z-score and 0.189 z-score, respectively.
With AAGAGGCCCCT, the binding signal was -0.777 z-score in the experiment with RELARELA (p65 homodimer); 0.359 z-score in the experiment with p50p50 homodimer; -0.0334 z-score with p52p52 homodimer; -0.301 z-score in experiment [1]; -0.248 z-score in experiment [2]; 0.196 z-score with RELB subunit;p50 subunit. In addition, the binding signal with RELB subunit;p52 subunit was 0.191 z-score; in experiment [3] it was -0.344 z-score; in [4] it was -0.287 z-score.
As to AGAGTGTCCCT, the binding signal with RELARELA (p65 homodimer) came to 0.267 z-score; with p50p50 homodimer it was 0.607 z-score; with p52p52 homodimer it was 0.823 z-score; in experiment [1], 0.527 z-score; in experiment [2] it was 0.604 z-score; in the experiment with RELB subunit;p50 subunit, 0.851 z-score. For the same sequence, the binding signal in the experiment with RELB subunit;p52 subunit amounted to 1.25 z-score; in experiment [3], 0.738 z-score; in experiment [4] it was 0.669 z-score.
